Source: PubChem BioAssay AID1159580 (chemical genetic matrix, 2015)
Hit rate of the full screen: of about 5,500 compounds, about 2,000 (36%) were called active. Inconclusive results (about 18%) are left out. Cut-off read from the data, not from the text of the source: active = normalized growth mostly below about 0.91 (no sharp cut-off); inconclusive = no clear call, values can overlap the other calls; inactive = mostly above about 0.92. The list shows a part of the results.

Experiment: chemical genetic growth profiling, strain panel (AID 1159580);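 note: tested at 20 µM; growth read once vehicle control cultures reached saturation at 30 °C; 1 = growth at the plate median or of vehicle wells; lower values mean less growth of the strain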
Details: growth OD

Measured: normalized growth

C=C1C2CCC3(C)C(c4ccoc4)OC(=O)CC13OC1CC(OC(C)=O)C(C)(C)C(CC(=O)OC)C12C (stereo unspecified)
active: S. cerevisiae deletion strains, locus YKL068W, active compounds read low 1.17 [resistant] | S. cerevisiae deletion strains, locus YKL085W, strain MDH1 (second series), active compounds read low 1.08 [resistant] | S. cerevisiae deletion strains, locus YKL085W, strain MDH1, active compounds read low 1.08 [resistant]
inactive: S. cerevisiae deletion strains, locus YJL168C, strain set2, active compounds read low 0.998 | S. cerevisiae deletion strains, locus YJL187C, strain SWE1 (second series), active compounds read low 1 | S. cerevisiae deletion strains, locus YJR043C, strain POL32, active compounds read low 1.02 | S. cerevisiae deletion strains, locus YKL160W, strain elf1, active compounds read low 1.01 | S. cerevisiae deletion strains, locus YKR001C, strain vps1, active compounds read low 1.02 | S. cerevisiae deletion strains, locus YKR026C, strain gcn3, active compounds read low 1 | S. cerevisiae deletion strains, locus YKR091W, strain srl3, active compounds read low 1 | S. cerevisiae deletion strains, locus YLL001W, strain dnm1, active compounds read low 1.01 | S. cerevisiae deletion strains, locus YLL026W, active compounds read low 1 | S. cerevisiae deletion strains, locus YLL041C, strain sdh2, active compounds read low 1 | S. cerevisiae deletion strains, locus YLR027C, strain aat2, active compounds read low 0.991 | S. cerevisiae deletion strains, locus YLR039C, strain RIC1, active compounds read low 0.988 | S. cerevisiae deletion strains, locus YLR058C, strain SHM2, active compounds read low 1 | S. cerevisiae deletion strains, locus YLR102C, strain apc9, active compounds read low 1.01 | S. cerevisiae deletion strains, locus YLR221C, strain rsa3, active compounds read low 0.995 | S. cerevisiae deletion strains, locus YLR258W, strain gsy2, active compounds read low 0.994 | S. cerevisiae deletion strains, locus YLR262C, strain YPT6 (second series), active compounds read low 0.972 | S. cerevisiae deletion strains, locus YLR262C, strain YPT6, active compounds read low 0.933 | S. cerevisiae deletion strains, locus YLR268W, strain sec22, active compounds read low 0.984 | S. cerevisiae deletion strains, locus YLR320W, strain mms22, active compounds read low 1.01 | S. cerevisiae deletion strains, locus YLR342W, strain FKS1, active compounds read low 0.992 | S. cerevisiae deletion strains, locus YLR357W, strain rsc2, active compounds read low 1.02 | S. cerevisiae deletion strains, locus YLR370C, strain arc18, active compounds read low 0.998 | S. cerevisiae deletion strains, locus YLR371W, strain rom2, active compounds read low 1.01 | S. cerevisiae deletion strains, locus YLR384C, strain iki3, active compounds read low 1.01 | S. cerevisiae deletion strains, locus YLR418C, strain cdc73, active compounds read low 0.983 | S. cerevisiae deletion strains, locus YML016C, strain PPZ1, active compounds read low 1.03 | S. cerevisiae deletion strains, locus YML032C, strain rad52, active compounds read low 0.999 | S. cerevisiae deletion strains, locus YML120C, strain ndi1, active compounds read low 1.01 | S. cerevisiae deletion strains, locus YML124C, strain tub3, active compounds read low 0.993 | S. cerevisiae deletion strains, locus YMR058W, strain fet3, active compounds read low 1.02 | S. cerevisiae deletion strains, locus YMR078C, strain ctf18, active compounds read low 0.988 | S. cerevisiae deletion strains, locus YMR125W, strain sto1, active compounds read low 1.01 | S. cerevisiae deletion strains, locus YMR129W, active compounds read low 1 | S. cerevisiae deletion strains, locus YMR205C, strain PFK2, active compounds read low 0.97 | S. cerevisiae deletion strains, locus YMR223W, strain ubp8, active compounds read low 0.991 | S. cerevisiae deletion strains, locus YMR231W, strain pep5, active compounds read low 1 | S. cerevisiae deletion strains, locus YMR307W, strain GAS1, active compounds read low 1.03 | S. cerevisiae deletion strains, locus YNL067W, strain RPL9B, active compounds read low 0.998 | S. cerevisiae deletion strains, locus YNL071W, strain lat1, active compounds read low 1.01 | S. cerevisiae deletion strains, locus YNL153C, strain GIM3, active compounds read low 1.02 | S. cerevisiae deletion strains, locus YNL209W, strain ssb2, active compounds read low 1.02 | S. cerevisiae deletion strains, locus YNL233W, strain BNI4, active compounds read low 1 | S. cerevisiae deletion strains, locus YNL248C, strain rpa49, active compounds read low 1.02 | S. cerevisiae deletion strains, locus YNL250W, strain rad50, active compounds read low 0.982 | S. cerevisiae deletion strains, locus YNL271C, strain bni1, active compounds read low 1 | S. cerevisiae deletion strains, locus YNL298W, strain CLA4, active compounds read low 0.997 | S. cerevisiae deletion strains, locus YNL307C, strain MCK1, active compounds read low 0.999 | S. cerevisiae deletion strains, locus YNL322C, strain KRE1 (second series), active compounds read low 1.02 | S. cerevisiae deletion strains, locus YNR049C, strain mso1, active compounds read low 1.02 | S. cerevisiae deletion strains, locus YNR052C, strain pop2, active compounds read low 1.01 | S. cerevisiae deletion strains, locus YOL006C, strain TOP1, active compounds read low 0.984 | S. cerevisiae deletion strains, locus YOL012C, strain htz1 1.69 | S. cerevisiae deletion strains, locus YOL147C, strain pex11, active compounds read low 0.999 | S. cerevisiae deletion strains, locus YOR001W, strain rrp6, active compounds read low 1.03 | S. cerevisiae deletion strains, locus YOR061W, strain CKA2, active compounds read low 1.01 | S. cerevisiae deletion strains, locus YOR069W, strain VPS5, active compounds read low 1.01 | S. cerevisiae deletion strains, locus YOR070C, strain gyp1, active compounds read low 1.02 | S. cerevisiae deletion strains, locus YOR080W, strain dia2, active compounds read low 1.01 | S. cerevisiae deletion strains, locus YOR083W, strain WHI5, active compounds read low 1 | S. cerevisiae deletion strains, locus YOR106W, strain vam3, active compounds read low 0.999 | S. cerevisiae deletion strains, locus YOR136W, strain idh2, active compounds read low 0.989 | S. cerevisiae deletion strains, locus YOR144C, strain elg1, active compounds read low 1 | S. cerevisiae deletion strains, locus YOR184W, strain ser1, active compounds read low 1 | S. cerevisiae deletion strains, locus YOR265W, strain rbl2, active compounds read low 1.01 | S. cerevisiae deletion strains, locus YOR270C, strain vph1, active compounds read low 0.951 | S. cerevisiae deletion strains, locus YOR290C, strain snf2, active compounds read low 0.996 | S. cerevisiae deletion strains, locus YOR316C, strain cot1, active compounds read low 1.01 | S. cerevisiae deletion strains, locus YPL051W, strain arl3, active compounds read low 1.01 | S. cerevisiae deletion strains, locus YPL078C, strain atp4, active compounds read low 1 | S. cerevisiae deletion strains, locus YPL106C, strain sse1, active compounds read low 0.989 | S. cerevisiae deletion strains, locus YPL240C, strain hsp82, active compounds read low 1.02 | S. cerevisiae deletion strains, locus YPR119W, strain clb2, active compounds read low 0.998 | S. cerevisiae deletion strains, locus YPR141C, strain kar3, active compounds read low 1.01 | S. cerevisiae deletion strains, locus YPR163C, strain tif3, active compounds read low 0.991 | S. cerevisiae deletion strains, locus YPR167C, strain met16, active compounds read low 1 | S. cerevisiae deletion strains, strain wtn01, active compounds read low 0.983 | S. cerevisiae strains, strain wild type, active compounds read low 1.01
